An excerpt weighted towards active compounds, which were near 2.2% of everything screened.
Mito fusion yeast = inhibitors of mitochondrial division or activators of mitochondrial fusion | S. cerevisiae fusion-defective mutant growth rescue, CellTiterGlo 48 h | Potency, µM (titrated, usually from 46.1 µM), for inactives: top-dose growth rescue (activation), most hits filed as activators | actives 0.23% (n = 320,000) | AID 485298; note: % of control where 0% means no effect; nearly all actives have a fitted effect of over 45% in size
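Yeast fusion mutant, YPEG (non-fermentable carbon), compound, 48 h at 37C non-permissive; CellTiterGlo added, 10 min RT, luminescence read. Rescued growth = division inhibition.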
FUS suppressor = rescues growth of FUS-expressing yeast; Potency, µM (top dose mostly 76.6 µM), actives largely listed as activators; S. cerevisiae FUS-expressing, growth rescue, OD600, 24 h; actives 0.24% (n = 390,000);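 note: plate controls were DMSO vehicle for no effect and reference control for full effect; nearly all actives have a fitted effect of over 55% in size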
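Yeast FUS proteinopathy model; galactose-induced FUS (2%), starting OD 0.005. Cpds in dilution series, 24hr, 30C, 99% humidity. Abs 600 nm growth. Pos ctrl CP55940 (top 92uM final); neg ctrl DMSO.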
Abeta yeast res = compounds reversing amyloid beta toxicity in yeast | AID 1347071 | yeast expressing A-beta42, growth rescue, OD600, 48 h; response scale: 0% DMSO, 100% iron-clioquinol control | Potency, µM (titrated, usually from 46.1 µM), actives largely listed as activators | actives 0.063% (n = 410,000); note: nearly all actives have a fitted effect of over 55% in size
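Yeast growth medium received pinned compounds, then yeast cells expressing toxic A-beta were added; plates incubated at 30 C for 48 hr. Growth read as absorbance at 600 nm, normalized to DMSO and equimolar FeCl3 plus clioquinol controls.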
TDP-43 yeast inh = rescues yeast growth from TDP-43 toxicity; TDP-43 expressing yeast growth rescue, BacTiter-Glo, 24 h; Potency, µM (highest dose often 46.1 µM), without a hit: at the top dose growth rescue (activation), actives largely listed as activators; actives 1.8% (n = 410,000); AID 652104; note: % of control where 0% means no effect; nearly all actives have a fitted effect of over 50% in size
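Yeast expressing TDP-43 (pregrown in raffinose, seeded at OD600=0.02 in galactose medium) exposed to compounds 24 hr at 30 deg C. Growth read by BacTiter-Glo luminescence; rescue of toxicity appears as increased signal.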
aSyn yeast inh = alpha-synuclein toxicity inhibition in yeast. actives 0.14% (n = 370,000). AID 652106. Yeast expressing alpha-synuclein, growth rescue, BacTiter-Glo, 24 h. Potency, µM (series often up to 46.1 µM), for inactives: top-dose growth rescue (activation), usual class: activators; note: % of control where 0% means no effect; nearly all actives have a fitted effect of over 65% in size
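Galactose-induced alpha-syn yeast (OD600=0.02, raffinose-pregrown) + pinned cpd, 24 hr, 30 deg C; growth by BacTiter-Glo luminescence. Growth restoration scores as activation.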
* = called active by the depositor. Calls come from the whole dose curve; as a rule, active = well fitted curve in the direction sought with a large enough effect; inconclusive = small, poorly fitted or top-dose-only effect, or another doubt; inactive = no such curve, though single readings can be large; an effect the other way counts as inactive or inconclusive. Potency is the fitted concentration of half-maximal effect.

Screening Oc1oc(-c2ccco2)nc1C=Nc1cccc(Cl)c1 returned Mito fusion yeast -6%, FUS suppressor inactive, Abeta yeast res inactive, TDP-43 yeast inh 28% and aSyn yeast inh -12%.
`CCN(C(=O)CSc1nc(-c2ccccc2)no1)c1cccc(C)c1` gave FUS suppressor inactive, Abeta yeast res inactive and TDP-43 yeast inh 16%.
Screening c1ccc(-c2cnc(-c3ccccn3)nn2)cc1 returned FUS suppressor inactive, Abeta yeast res inactive, TDP-43 yeast inh 22µM* and aSyn yeast inh 25%.
CC(=O)Oc1[nH]c(=O)c2cccc3c2c1CCC3 was read as FUS suppressor inactive, Abeta yeast res inactive, TDP-43 yeast inh 28µM* and aSyn yeast inh -4%.
Screening Cc1nc2scc(C)n2c(=O)c1S(=O)(=O)Nc1ccc(F)cc1 returned Mito fusion yeast 1%, FUS suppressor inactive, Abeta yeast res inactive, TDP-43 yeast inh 29% and aSyn yeast inh inconclusive.
For Cc1ccc(CSc2nc3ccsc3c(=O)n2Cc2ccccn2)cc1 the results were Mito fusion yeast inconclusive, Abeta yeast res inactive, TDP-43 yeast inh 35µM* and aSyn yeast inh 3%.
For N#CCC(=O)N/N=C/c1ccc(Sc2nc3ccccc3s2)o1 the results were Mito fusion yeast 2%, FUS suppressor 3.5µM*, Abeta yeast res inactive, TDP-43 yeast inh inconclusive and aSyn yeast inh 0%.
Screening COc1ccc(NC(=O)C2(C)CCN2C(=O)c2ccccc2CCc2ccccc2)cc1OC (stereo not drawn) returned FUS suppressor inconclusive, Abeta yeast res inactive, TDP-43 yeast inh 18µM* and aSyn yeast inh 12%.
For Cc1cccc(Oc2c(C=O)c3ccccc3n2C)c1 the results were Mito fusion yeast 6%, FUS suppressor inactive, Abeta yeast res inactive, TDP-43 yeast inh 18µM* and aSyn yeast inh -5%.
Screening CN1CCCc2ccccc21 returned aSyn yeast inh 4%.
CCOC(=O)c1cccc(N/C=C/C(=O)c2ccc(OC)c(OC)c2)c1 was read as Mito fusion yeast -2%, FUS suppressor inactive, Abeta yeast res inactive, TDP-43 yeast inh inconclusive and aSyn yeast inh 14µM*.
Screening COc1cc2c(C(=O)N3CCN(c4cccc(C)c4)C(C)C3)cn(CC(C)C)c(=O)c2cc1OC (stereo not drawn) returned FUS suppressor inactive, Abeta yeast res inactive and TDP-43 yeast inh 20%.
For O=c1c2cn[nH]c2nc(SCc2cccc(Br)c2)n1-c1ccc(Cl)cc1 the results were FUS suppressor 35µM*, Abeta yeast res inactive and TDP-43 yeast inh 6%.
`O=C(Oc1ccccc1F)c1nc(SCc2ccc(F)cc2)ncc1Cl` gave FUS suppressor inactive, Abeta yeast res inactive and TDP-43 yeast inh -5%.
Screening COC(=O)c1ccc2nc(-c3ccc(C)cc3)c(Cc3ccc(C)cc3)n2c1 returned FUS suppressor inactive, Abeta yeast res inactive, TDP-43 yeast inh inconclusive and aSyn yeast inh inconclusive.
For Nc1cc(-c2ccccc2)nn1Cc1ccc(Cl)cc1 the results were Mito fusion yeast -1%, FUS suppressor inactive, Abeta yeast res inactive, TDP-43 yeast inh 26% and aSyn yeast inh 17%.
For Cc1ccccc1Cn1c(SCc2ccc(C(=O)NC(C)c3ccccc3)cc2)nc2ccncc21 (stereo not drawn) the results were FUS suppressor inactive, Abeta yeast res inactive and TDP-43 yeast inh 1%.
Screening Cc1cccc(N2CCN(C(=O)c3cc4c(=O)n(C)c5ccccc5c4s3)CC2C)c1 (stereo not drawn) returned FUS suppressor inactive, Abeta yeast res inactive and TDP-43 yeast inh 6%.
For c1ccc(OCc2nnc(SCc3nc4ccccc4[nH]3)n2-c2ccccc2)cc1 the results were FUS suppressor inactive.
`COc1cccc(C(O)c2nc(-c3ccccc3)cs2)c1` (stereo not drawn) gave FUS suppressor inactive, Abeta yeast res inactive, TDP-43 yeast inh 16µM* and aSyn yeast inh 21%.
Screening Nc1cccc[n+]1C(c1ccnc2ccccc12)[n+]1ccccc1N returned aSyn yeast inh 4%.
For Cc1cc(C)c(S(=O)(=O)N2CCC(N3CCN(Cc4ccc(F)cc4)C(=O)C3=O)CC2)c(C)c1 the results were FUS suppressor inactive, Abeta yeast res inactive and TDP-43 yeast inh 15%.
For COc1ccc2cc(-c3nc4ccc(C(=O)O)cc4[nH]3)c(=O)oc2c1 the results were FUS suppressor inactive, Abeta yeast res inactive and TDP-43 yeast inh -3%.
For COc1ccc([C@@H]2CC=C(C(=O)O)[C@H](c3ccc(Br)cc3)N2S(=O)(=O)c2ccccc2C)cc1 the results were FUS suppressor inconclusive, Abeta yeast res inactive, TDP-43 yeast inh 35µM* and aSyn yeast inh -63%.
O=C(NCc1ccc(C(F)(F)F)cc1)C12CN(Cc3ccccc3)CC1C(c1cccc([N+](=O)[O-])c1)=NO2 (stereo not drawn) was read as Mito fusion yeast -1%, FUS suppressor inactive, Abeta yeast res inactive, TDP-43 yeast inh 3% and aSyn yeast inh 5%.
c1ccc(-c2nc(-c3cnc4ccccc4n3)cs2)cc1 was read as aSyn yeast inh -18%.
Screening Cc1ccc(C)c(OCc2nc3ccccc3n2C)c1 returned FUS suppressor inactive, Abeta yeast res inconclusive and TDP-43 yeast inh 22%.
COc1cc(OC)cc(C(=O)NC(=S)NNC(=O)[C@H]2C[C@@H]2c2ccccc2)c1 was read as Mito fusion yeast -13%, FUS suppressor inactive, Abeta yeast res inconclusive, TDP-43 yeast inh 23% and aSyn yeast inh 19%.
COc1ccc(C2Nc3ccccc3C(=O)N2c2ccc(F)cc2)cc1COc1ccc(NC(C)=O)cc1 (stereo not drawn) was read as aSyn yeast inh 1%.
`CCn1c2ccccc2c2cc(/C=C3\C=Cc4ccccc43)ccc21` gave aSyn yeast inh 10%.
CCn1c(-c2ccccc2O)n[nH]c1=S was read as Mito fusion yeast -3%, FUS suppressor inactive, Abeta yeast res inactive, TDP-43 yeast inh -20% and aSyn yeast inh 1%.
For Cc1cc(Cl)ccc1OCC(=O)N1CC(C)CC(C)C1 (stereo not drawn) the results were Mito fusion yeast 4%, FUS suppressor inactive, Abeta yeast res inactive, TDP-43 yeast inh inconclusive and aSyn yeast inh 16%.
Screening COc1cc(/C=C/[N+](=O)[O-])ccc1OC(=O)/C=C/c1ccc(F)cc1 returned Mito fusion yeast -11%, FUS suppressor inactive, Abeta yeast res inactive, TDP-43 yeast inh 0.71µM* and aSyn yeast inh -18%.
Screening CCc1ccc2nc(N3CCN(C(=O)c4ccco4)CC3)sc2c1 returned FUS suppressor inconclusive, Abeta yeast res inactive and TDP-43 yeast inh 14µM*.

High-throughput results deposited in PubChem BioAssay by National Center for Advancing Translational Sciences (NCATS).
